Calls of active or inactive are those of the source.

The test system of experiment [1] is Human papillomavirus type 1a protein E7 (residues 44-93). Briefly: small molecules binding HPV E7 44-93 – biochemical, small-molecule microarray, residues 44-93, 635 nm fluorescence, primary screen (AID 1108).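 Also: E7 fragment applied at 1 µg/mL in TBST for 1 h at 4 C; score combines spot fluorescence with its signal to noise ratio.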 To be noted: fluorescence 635 nm, higher = more signal.
The nature of experiment [2]: hepatitis C replication reporter changes, two-sided – Huh7 cells, luciferase reporter, HCV replication inhibitor project, primary screen (AID 1109).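 Also: huh7 hepatoma cells harbouring a luciferase neomycin HCV replicon reporter; luciferase luminescence as measure of HCV replicon replication; test concentration not given here.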 To be noted: Huh7 HCV replicon luciferase reporter, 48 h; higher = more signal. (In general: In a reporter assay the amount or activity of a reporter protein is the signal.)
Experiment [3] has as its target Left-right determination factor 2 (Homo sapiens) (UniProt O00292). Briefly: small molecules binding LEFTY2 protein – biochemical, small-molecule microarray, 635 nm fluorescence scan, primary screen (AID 1110). To be noted: higher = more signal.
The target in experiment [4] is Calmodulin-1 (Homo sapiens) (UniProt P0DP23). Kind of experiment: small molecules binding calmodulin-1 with EGTA – biochemical, small-molecule microarray, Cy5-labelled CALM1, profiling panel (AID 1111).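 Also: labelled calmodulin applied in Tris saline Tween buffer holding calcium plus EGTA and DTT.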 To be noted: Cy5-CALM1 binding fluorescence, higher = more signal.
Experiment [5] shares this target. Briefly: small molecules binding Ca-loaded calmodulin-1 – biochemical, small-molecule microarray, Cy5-labelled CALM1, plus calcium, artefact control for SMM control-protein annotation, profiling panel (AID 1112).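 Also: score merges spot fluorescence with signal to noise from triplicate slides.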 The following applies: Cy5-CALM1 binding fluorescence, higher = more signal.
Experiment [6] in a line: probe aWnt5a binding to arrayed compounds – biochemical, biotinylated probe, 635/667 nm fluorescence, primary screen (AID 1113).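 Also: score merges 667 nm fluorescence intensity with signal-to-noise per printed feature.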 To be noted: small-molecule microarray, higher = more signal.
A short description of experiment [7]: probe aShh binding to arrayed compounds – biochemical, biotinylated probe, 635/667 nm fluorescence, primary screen (AID 1114).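 Also: probe is biotin-labelled aShh protein from a stem cell growth factor screen; measures binding of labelled protein to compounds printed on the slide; score merges feature fluorescence at 667 nm with signal-to-noise.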 To be noted: small-molecule microarray, higher = more signal.
Experiment [8] can be described thus: probe aNog binding to arrayed compounds – biochemical, biotinylated probe, 635/667 nm fluorescence, primary screen (AID 1115).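 Also: probe is biotinylated aNog protein used at 0.15 µg/mL for 1 h at 4 C; z-score combines 667 nm fluorescence of each spot with its signal to noise.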 The following applies: small-molecule microarray, higher = more signal.
Experiment [9] concerns the target Torsin-1A-interacting protein 1 (Homo sapiens) (UniProt Q5JTV8). Briefly: compound microarray binding of lysate hLAP1 – cell lysate, small-molecule microarray, COS7 lysate, 635/667 nm fluorescence, primary screen (AID 1116). The following applies: 635 nm fluorescence, higher = more signal.
The target of experiment [10] is Alpha-bungarotoxin (Bungarus multicinctus) (UniProt P60615). Kind of experiment: compounds binding labelled alpha-BTX control protein – biochemical, small-molecule microarray, Alexa647 label, 635/667 nm fluorescence, artefact control for SMM control protein annotation, profiling panel (AID 1117). The following applies: alpha-BTX-A647 binding fluorescence, higher = more signal.
Chain of Alpha-bungarotoxin (Bungarus multicinctus) (P60615 whole entry, looked up): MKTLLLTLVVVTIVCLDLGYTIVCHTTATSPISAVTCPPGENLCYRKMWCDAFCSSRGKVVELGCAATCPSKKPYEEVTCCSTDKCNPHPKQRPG

Another experiment has as its target Albumin (Bos taurus) (UniProt P02769). Briefly: compounds binding labelled BSA control protein – biochemical, small-molecule microarray, Alexa647 label, 635/667 nm fluorescence, artefact control for SMM control protein annotation, profiling panel (AID 1118).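 Also: score merges 667 nm emission intensity and signal-to-noise per printed compound spot.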 To be noted: BSA-A647 binding, fluorescence 635 nm, higher = more signal.
The nature of experiment [11]: probe aXIP binding to arrayed compounds – biochemical, NeuroSMM set, 635/667 nm fluorescence, primary screen (AID 1119).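 Also: probe is the protein aXip251-270 applied at 1 µg/mL to compound-printed slides; binding of probe to printed compounds measured as 667 nm fluorescence plus signal to noise.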 To be noted: small-molecule microarray, higher = more signal, called active from +8 up or from −8 down.
A short description of experiment [12]: probe aNOTCH3 binding on compound microarray – biochemical, small-molecule microarray, 635/667 nm fluorescence, primary screen (AID 1120).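 Also: probe is a biotin-tagged antibody raised against NOTCH3 rather than NOTCH3 protein; score merges spot fluorescence near 667 nm with spot signal to noise.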 The following applies: higher = more signal.
A short description of experiment [13]: probe aNOTCH2 binding on compound microarray – biochemical, small-molecule microarray, 635/667 nm fluorescence, primary screen (AID 1121).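 Also: score merges feature fluorescence read at 667 nm with its signal to noise.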 To be noted: higher = more signal.
For experiment [14], the target named is Carbonic anhydrase 2 (Homo sapiens) (UniProt P00918). Briefly: compounds binding carbonic anhydrase 2 – biochemical, small-molecule microarray, Alexa647-labelled CAII, profiling panel (AID 1122). The following applies: CAII-A647 binding fluorescence, higher = more signal.
Experiment [15] in a line: COS7 lysate on small-molecule microarray, probe aHis, 635 nm (AID 1123).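 Also: z-score combines 667nm fluorescence intensity with signal-to-noise per printed compound spot.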 To be noted: COS7 cell lysate, fluorescence, higher = more signal.
Experiment [16] can be described thus: probe aLAP1 signal on lysate-treated microarray – cell lysate, small-molecule microarray, COS7 lysate, primary screen (AID 1124).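 Also: lysate comes from COS7 cells expressing LAP1 and is applied at 0.3 µg/mL; score merges spot fluorescence near 667 nm with signal-to-noise over triplicate slides.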 To be noted: probe aLAP1, fluorescence, higher = more signal.
For another experiment, the system named is Sam68 (KHDRBS1). Kind of experiment: compounds binding KHDRBS1 protein – biochemical, small-molecule microarray, 635 nm fluorescence, primary screen (AID 1125).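 Also: score merges 667 nm channel intensity with signal to noise over triplicate slides.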 The following applies: higher = more signal.
Experiment [17] relates to Chordin-like protein 2 (CHRDL2). Kind of experiment: compounds binding chordin-like 2 – biochemical, small-molecule microarray, 635 nm fluorescence, primary screen (AID 1126).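 Also: printed compound slides probed with Chrdl2 protein at 4 µg/mL for 1 h at 4 C; score merges 667 nm emission intensity with signal to noise over three replicate slides.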 The following applies: fluorescence 635 nm, higher = more signal.
The target of experiment [18] is Concanavalin-A (Canavalia ensiformis) (UniProt P02866). Briefly: compounds binding concanavalin A lectin – biochemical, small-molecule microarray, Alexa647 label, 635 nm, artefact control for SMM control protein annotation, primary screen (AID 1127).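 Also: z combines 667 nm emission intensity with signal-to-noise across three replicate slides.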 To be noted: ConA-A647 binding fluorescence, higher = more signal.
Chain of Concanavalin-A (Canavalia ensiformis) (P02866 whole entry, looked up): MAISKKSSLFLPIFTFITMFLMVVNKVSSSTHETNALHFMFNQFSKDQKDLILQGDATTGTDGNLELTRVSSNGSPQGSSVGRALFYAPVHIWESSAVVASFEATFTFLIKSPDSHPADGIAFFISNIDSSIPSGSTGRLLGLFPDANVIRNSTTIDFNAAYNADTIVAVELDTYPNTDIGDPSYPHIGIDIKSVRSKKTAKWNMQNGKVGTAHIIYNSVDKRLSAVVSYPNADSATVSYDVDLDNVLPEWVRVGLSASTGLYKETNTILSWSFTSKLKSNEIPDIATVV

Chain of Albumin (Bos taurus) (P02769 whole entry, looked up): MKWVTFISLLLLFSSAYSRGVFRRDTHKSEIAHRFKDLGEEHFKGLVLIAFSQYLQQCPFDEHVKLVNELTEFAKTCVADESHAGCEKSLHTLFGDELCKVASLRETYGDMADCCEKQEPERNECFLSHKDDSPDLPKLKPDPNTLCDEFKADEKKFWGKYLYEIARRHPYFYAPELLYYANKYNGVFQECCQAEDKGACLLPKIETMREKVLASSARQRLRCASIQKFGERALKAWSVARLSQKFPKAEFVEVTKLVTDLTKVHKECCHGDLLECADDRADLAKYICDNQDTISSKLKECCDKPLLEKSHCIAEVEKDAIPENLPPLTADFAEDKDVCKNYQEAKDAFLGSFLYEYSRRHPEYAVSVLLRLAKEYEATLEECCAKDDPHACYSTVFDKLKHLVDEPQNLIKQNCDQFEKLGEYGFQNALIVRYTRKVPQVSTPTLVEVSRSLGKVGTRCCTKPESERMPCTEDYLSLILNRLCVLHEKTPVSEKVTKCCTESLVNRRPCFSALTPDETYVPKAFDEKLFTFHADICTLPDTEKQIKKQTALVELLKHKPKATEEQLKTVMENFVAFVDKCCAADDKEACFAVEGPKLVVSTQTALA
Chain of Left-right determination factor 2 (Homo sapiens) (O00292 whole entry, looked up): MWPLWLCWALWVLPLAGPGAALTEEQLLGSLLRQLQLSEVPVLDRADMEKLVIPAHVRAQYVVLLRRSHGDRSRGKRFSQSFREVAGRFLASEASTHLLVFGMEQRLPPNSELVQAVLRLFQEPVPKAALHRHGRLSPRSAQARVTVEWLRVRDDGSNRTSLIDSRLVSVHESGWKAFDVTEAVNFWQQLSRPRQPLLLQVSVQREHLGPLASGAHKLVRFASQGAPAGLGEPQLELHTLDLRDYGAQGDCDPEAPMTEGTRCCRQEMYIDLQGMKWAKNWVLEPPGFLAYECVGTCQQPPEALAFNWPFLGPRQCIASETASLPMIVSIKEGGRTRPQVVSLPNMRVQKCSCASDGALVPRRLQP
Chain of Torsin-1A-interacting protein 1 (Homo sapiens) (Q5JTV8 whole entry, looked up): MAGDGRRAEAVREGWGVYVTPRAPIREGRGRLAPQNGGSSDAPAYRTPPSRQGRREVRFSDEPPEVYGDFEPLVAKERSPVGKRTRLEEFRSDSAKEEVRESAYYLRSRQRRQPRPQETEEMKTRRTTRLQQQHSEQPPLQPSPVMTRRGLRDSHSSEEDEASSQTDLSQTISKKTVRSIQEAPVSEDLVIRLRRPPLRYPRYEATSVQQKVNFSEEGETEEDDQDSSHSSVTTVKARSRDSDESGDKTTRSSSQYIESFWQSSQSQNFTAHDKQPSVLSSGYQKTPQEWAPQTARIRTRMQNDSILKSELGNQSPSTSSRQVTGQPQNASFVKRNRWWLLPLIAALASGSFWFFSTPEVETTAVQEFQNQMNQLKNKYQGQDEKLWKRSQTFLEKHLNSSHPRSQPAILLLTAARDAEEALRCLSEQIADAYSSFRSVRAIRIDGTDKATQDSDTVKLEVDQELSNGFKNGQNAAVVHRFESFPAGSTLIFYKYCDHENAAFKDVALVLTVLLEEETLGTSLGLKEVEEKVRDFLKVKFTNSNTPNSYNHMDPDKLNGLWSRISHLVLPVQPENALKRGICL

In the case of `COc1ccc(CCNC(=O)[C@@H]2c3ccccc3C(=O)N(C3Cc4ccccc4C3)[C@H]2c2ccc(CO)cc2)cc1`, the composite z-score in experiment [1] is 1.35; in [3], 0.0971; in experiment [4] it was 0.329; in experiment [5] it was 0.732; in experiment [6], -0.0738; in experiment [7], 0.0856. Moreover, the composite z-score in [8] is -0.417; in experiment [9], 1.24; in [10], 0.134; in the experiment with Albumin (Bos taurus) it was 0.397; in experiment [12] it was -0.0725; in experiment [13] it was -0.0907. Also, the composite z-score in [14] was 0.705; in experiment [15] it was 2.21; in [16], 0.0554; with Sam68 (KHDRBS1) it was 0.73; in experiment [17], -0.551; in [18], 0.542. Further, the z-score in experiment [2] was -1.14. The composite Z-score in experiment [11] was 0.131 (inactive).
Turning to `O=C1O[C@H](c2ccccc2)[C@H](c2ccccc2)N2[C@H]1[C@@H](C(=O)O)[C@]1(C(=O)Nc3ccc(C#CC4=CCCCC4)cc31)[C@H]2c1ccccc1OCCO`, the composite z-score in experiment [1] is -0.65; in experiment [3], 0.663; in experiment [4], 1.61; in experiment [5], 0.179; in experiment [6], 0.795; in experiment [7] it was -0.602. In addition, the composite z-score amounted to 0.948 in [8]; 0.926 in experiment [9]; 2.23 in experiment [10]; 0.871 in the experiment with Albumin (Bos taurus); 0.806 in experiment [12]; 0.0062 in experiment [13]. For the same compound, the composite z-score in [14] was determined as 0.602; in experiment [15], 2.06; in experiment [16] it was 0.834; in the experiment on Sam68 (KHDRBS1), 1.31; in experiment [17], 0.401; in experiment [18], 1.19. This compound also had a z-score in [2] of -2.4. For the same compound, in experiment [11], the composite Z-score is 0.685 (inactive).
In the case of `CC1CC/C=C\[C@H]2OC34C=CCN(C(C)(C)C)C(=O)[C@H]3N(CCCCCCO)C(=O)[C@@H]4C2C(=O)O1` (stereo not given in full), the composite z-score in experiment [1] was -0.0409; in [3] it was -1.06; in experiment [4], -0.0234; in [5], 0.725; in [6], -0.154; in [7], -0.0553. Further, the composite z-score in [8] was 0.0511; in experiment [9], 0.656; in experiment [10] it was -1.06; with Albumin (Bos taurus), -0.805; in experiment [12], -0.295; in experiment [13], -0.114. In addition, the composite z-score in experiment [14] is 0.932; in [15], 0.178; in experiment [16], 0.843; with Sam68 (KHDRBS1) it was -0.281; in experiment [17], -1.07; in experiment [18], -0.239. The same compound registered a z-score in experiment [2] of -0.549. The composite Z-score in experiment [11] is -0.358 (inactive).
In the case of `COCCOC(=O)N1C(=O)[C@@]2(c3cc(C#CCCO)ccc31)[C@H](C(=O)Nc1nc3ccccc3s1)[C@H]1C(=O)O[C@H](c3ccccc3)[C@H](c3ccccc3)N1[C@@H]2c1ccc(OCCO)cc1`, the composite z-score in experiment [1] was 1.32; in experiment [3], 0.774; in experiment [4], 1.08; in [5] it was -0.263; in experiment [6] it was 0.115; in [7], 0.0898. Besides, the composite z-score in experiment [8] was -0.22; in experiment [9] it was 1.14; in experiment [10], 0.772; in the experiment with Albumin (Bos taurus), 0.72; in experiment [12] it was 0.286; in [13], -0.0028. For the same compound, the composite z-score in experiment [14] was 0.295; in experiment [15] it was 0.793; in experiment [16], 0.225; in the experiment on Sam68 (KHDRBS1), 1.28; in experiment [17], 0.387; in [18] it was 1.07. In [2], this compound gave a z-score of -1.81. In [11], the composite Z-score was -1.03 (inactive).
Take `COc1ccc([Si](C)(C)[C@H]2[C@H](CCO)O[C@@]3(C(=O)N(Cc4ccc(N5C(=O)COc6ccccc65)cc4)c4ccccc43)[C@@H]2C)cc1`: the composite z-score was 0.49 in experiment [1]; -1.45 in [3]; 0.471 in [4]; 0.601 in [5]; -0.147 in experiment [6]; -0.153 in [7]. Moreover, the composite z-score is 0.201 in experiment [8]; -0.373 in experiment [9]; 0.11 in experiment [10]; 0.373 with Albumin (Bos taurus); -0.241 in [12]; -0.176 in [13]. In addition, the composite z-score is -0.05 in experiment [14]; 0.303 in experiment [15]; -0.0122 in experiment [16]; 0.504 with Sam68 (KHDRBS1); -1.13 in experiment [17]; -0.116 in experiment [18]. This compound also yielded a z-score in experiment [2] of -4.92. Also, the composite Z-score in experiment [11] is 0.485 (inactive).
With `C#CCN(CC=C(C)C)[C@H](CO)c1ccccc1`, the composite z-score in experiment [1] was 0.309; in experiment [3], 0.185; in experiment [4], -0.171; in experiment [5], -0.438; in [6] it was 0.0771; in experiment [7], -0.279. For the same compound, the composite z-score in [8] is -0.176; in experiment [9], 0.455; in experiment [10] it was 0.136; in the experiment with Albumin (Bos taurus), -0.258; in experiment [12] it was 0.0081; in experiment [13] it was -0.0819. The composite z-score in experiment [14] was -0.0144; in experiment [15], -0.41; in [16], -0.277; in the experiment with Sam68 (KHDRBS1), 0.584; in experiment [17], -0.184; in experiment [18] it was -0.711. Moreover, in experiment [2], the z-score is -0.817. In addition, the composite Z-score in experiment [11] is 0.289 (inactive).
